The values that follow come from PubChem BioAssay (NCATS).

Structures are written as SMILES. Unmarked numbers belong to inactive results. Results filed as inconclusive are left out. Activity calls are given as the source filed them. Calls come from the whole dose curve; as a rule, active = well fitted curve in the direction sought with a large enough effect; inconclusive = small, poorly fitted or top-dose-only effect, or another doubt; inactive = no such curve, though single readings can be large; an effect the other way counts as inactive or inconclusive.

Assay [1] in a line: qHTS for Inhibitors of Plasmodium falciparum (7G8) proliferation (AID 504316). Note: nearly all actives have a fitted effect of over 65% in size. Note: potency is the fitted concentration of half-maximal effect. The essentials: (§1)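 Erythrocytes infected with P. falciparum line (0.3% parasitemia, 2.5% hematocrit final) incubated with compounds 72 h at 37 °C, 5% CO2; SYBR Green lysis buffer added, fluorescence read next day. Normalized to 0.29 uM artemisinin and DMSO.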
Background: In qHTS, concentration-response curves come from the screen itself.

Assay [2] in a line: qHTS for Inhibitors of Plasmodium falciparum (HB3) proliferation (AID 504318). Note: nearly all actives have a fitted effect of over 60% in size. Note: potency is the fitted concentration of half-maximal effect. The procedure, abridged: as §1
Assay [3] is described as follows: qHTS for Inhibitors of Plasmodium falciparum (CP250) proliferation (AID 504320).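 Note: plate controls were DMSO vehicle for no effect and 0.29 µM artemisinin control for full effect.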 The procedure, abridged:
as §1

Assay [4] is described as follows: qHTS for Inhibitors of Plasmodium falciparum (DD2) proliferation (AID 504314). Note: potency is the fitted concentration of half-maximal effect. The procedure, abridged: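 Erythrocytes infected with P. falciparum Dd2 (0.3% parasitemia, 2.5% hematocrit) exposed to compound 72 h at 37C, 5% CO2. Parasite DNA quantified by SYBR Green fluorescence after saponin/Triton lysis overnight; normalized to 0.29 uM artemisinin and DMSO.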
Assay [5] in a line: qHTS for Inhibitors of Plasmodium falciparum (GB4) proliferation (AID 504315).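 Note: 0% = DMSO vehicle and -100% = 0.29 µM artemisinin control; nearly all actives have a fitted effect of over 50% in size.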 The procedure, abridged: as §1
Assay [6] concerns the target Cytochrome P450 3A4 (Homo sapiens) (UniProt P08684). Description: qHTS Assay for Inhibitors and Substrates of Cytochrome P450 3A4 (AID 884). Note: potency is the fitted concentration of half-maximal effect; nearly all actives have a fitted effect of over 50% in size. The procedure, abridged: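 20 nM human CYP3A4 with 25 uM Luciferin-PPXE (at KM) in 200 mM KPO4, preincubated 10 min with compound; NADPH regeneration started a 60 min RT reaction. Luciferin detected by luminescence, normalized to 57 uM ketoconazole as full inhibition.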

For assay [7] the target is unchanged. Description: qHTS Assay for Activators of Cytochrome P450 3A4 (AID 885). Note: nearly all actives have a fitted effect of over 65% in size. The essentials:
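Human CYP3A4 (20 nM) with Luciferin-PPXE at 25 uM (its KM) in 200 mM KPO4; 10 min compound preincubation, then NADPH regeneration and 60 min reaction at RT. Luciferin read by luminescence; normalized to 57 uM ketoconazole full inhibition.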

Cytochrome P450 3A4 (Homo sapiens), sequence (P08684 whole entry, looked up): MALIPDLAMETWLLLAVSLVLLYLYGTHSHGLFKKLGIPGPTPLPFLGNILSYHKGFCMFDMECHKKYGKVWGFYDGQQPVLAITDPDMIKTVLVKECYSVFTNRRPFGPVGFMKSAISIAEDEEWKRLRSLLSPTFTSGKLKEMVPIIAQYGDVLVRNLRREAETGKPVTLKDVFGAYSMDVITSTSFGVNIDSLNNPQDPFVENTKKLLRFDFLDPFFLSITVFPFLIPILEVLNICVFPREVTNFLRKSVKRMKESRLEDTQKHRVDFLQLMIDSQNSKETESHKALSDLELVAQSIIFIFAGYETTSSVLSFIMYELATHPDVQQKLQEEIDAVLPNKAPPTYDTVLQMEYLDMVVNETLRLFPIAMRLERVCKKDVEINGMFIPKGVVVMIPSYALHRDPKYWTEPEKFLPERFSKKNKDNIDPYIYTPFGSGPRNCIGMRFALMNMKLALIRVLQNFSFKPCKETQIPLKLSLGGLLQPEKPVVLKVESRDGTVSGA

`COC(=O)c1c(C(=O)OC)c2c3cc(OC)c(OC)cc3cc([Si](C)(C)C)n2c1C(=O)OC`: the Potency in assay [1] was 1.51 µM (active); in assay [2] it was 2.13 µM (active). For the same molecule, the Potency result in assay [3] was “inactive”.

Consider `COC1=C[C@H](C(=O)NCc2ccccc2)[C@@]2(C)Cc3ccccc3[C@@H]2CC1=O`, for which the Potency entry in assay [4], in assay [1], in assay [2] and in assay [3] was “inactive” in each case.

For the molecule `C=CCC(C)(NCc1ccccc1)C(=O)OCC` (configuration not stated), the Potency entry in assay [4], in assay [1], in assay [2] and in assay [3] was “inactive” each time.

For `CC(C)=CCCC(C)=CCON=C1C[C@@H](O)[C@@H](O)[C@@H]2[C@H]3C(=O)N(Cc4ccccc4)C(=O)[C@@H]3CC[C@@H]12`, the Potency entry in assay [5] and in assay [3] was “inactive” each time.

With `CCCC[C@]12Cc3cc(C#N)ccc3[C@H](O1)c1c(cc(C)n(Cc3ccccc3)c1=O)O2`, the Potency in assay [1] is 1.69 µM (active). Further, the Potency entry in assay [3] was “inactive”.

As to `C=CC[C@@]1(c2ccccc2)Oc2ccccc2-c2nc3ccccc3nc21`, the Potency result in assay [3] was “inactive”.

For `C#CCN1C(=O)[C@]2(OC[C@@H]3Cc4ccccc4[C@@H]3C=C2C)c2ccccc21`, the Potency entry in assay [3] was “inactive”.

With `COc1ccc(O[C@H]2C=C[C@@H](c3ccccc3)O[C@H]2COC(=O)CCC(C)=NO[C@H](C)c2cn([C@@H]3COC[C@@H]3O)nn2)cc1`, the Potency entry in assay [5] and in assay [3] was “inactive” in each case.

Regarding `COC(=O)c1ccc(CN2C(=O)[C@]3(OCCC=C[C@@H]3C)c3cc(OC)ccc32)cc1`, the Potency result in assay [5] and in assay [3] was “inactive” in each case.

`C[C@@H]1[C@@H](c2ccccc2)c2cc3ccccc3nc2-c2nc3ccccc3cc2[C@H]1C(=O)N1CCCC1`: the Potency result in assay [3] was “inactive”.

With `COc1cccc([C@@H]2Oc3ccc(Br)cc3C(=O)[C@@H]2OC(=O)N[C@H]2CCCc3ccccc32)c1`, the Potency entry in assay [4], in assay [5] and in assay [3] was “inactive” in each case.

Consider `O=C1C2=C(C(=O)c3ccccc31)[C@H]1O[C@](c3ccsc3)(Cc3c1ccc1ccccc31)O2`, for which the Potency result in assay [5], in assay [2] and in assay [3] was “inactive” each time.

Consider `COC(=O)[C@@H]1CC[C@H](C)[C@@H](c2ccc(C)cc2)N1C(=O)c1ccc(C=NOC[C@@H](O)COCc2ccco2)cc1`, for which the Potency result in assay [5] is “inactive”.

Regarding `O=C(NC(CC1=CCCCC1)c1ccc2ccccc2c1)C(F)(F)F` (configuration not stated), the Potency entry in assay [5], in assay [2] and in assay [3] was “inactive” in each case.

For `CC(CCC(=O)OC[C@H]1O[C@H](C#Cc2ccccc2)C=C[C@H]1Oc1ccc(C)cc1)=NO[C@H](C)c1cn([C@H](CO)Cc2ccccc2)nn1`, the Potency result in assay [4], in assay [5] and in assay [3] was “inactive” in each case.

Turning to `CCc1cc2c(nc1CC)CCN(CCC(C)=NO[C@H](C)c1cn([C@H](CO)Cc3ccccc3)nn1)C2`, the Potency in assay [1] was 1.51 µM (active). For the same molecule, the Potency result in assay [3] is “inactive”.

Take `CC(Nc1oc(-c2ccccc2)nc1C(C)(C)C)c1ccccc1` (configuration not stated): the Potency result in assay [4], in assay [1] and in assay [3] was “inactive” throughout.

With `CCCC[C@]12Cc3ccccc3[C@H](O1)c1c(cc(-c3ccccc3)oc1=O)O2`, the Potency in assay [4] is 1.69 µM (active); in assay [1], 1.9 µM (active).

With `COCOc1ccc(Br)cc1C(=O)[C@@H]1O[C@@H]1c1cccc(OC)c1`, the Potency entry in assay [5] is “inactive”.

On to `Cc1cc2c(c(=O)n1Cc1ccccc1)[C@H]1O[C@](c3ccsc3)(Cc3ccccc31)O2`, for which the Potency result in assay [3] was “inactive”.

Consider `CCN1C(=NCCc2ccccn2)NC(c2cccs2)C(C(=O)OC)=C1C` (configuration not stated), for which the Potency entry in assay [2] and in assay [3] was “inactive” throughout.

Turning to `C=C(COC)C1=CCC(C(=O)OC)(C(=O)OC)[C@@H](C[N+](=O)[O-])c2ccccc21`, the Potency entry in assay [4], in assay [2] and in assay [3] was “inactive” each time.

For the molecule `COC(=O)C1=C(C)N(CCc2cc(OC)c(OC)c(OC)c2)C(=O)NC1c1ccc(Br)cc1` (configuration not stated), the Potency result in assay [5] and in assay [3] was “inactive” each time.

For `COc1ccc(O[C@H]2C=C[C@@H](c3ccccc3)O[C@H]2COC(=O)CCC(C)=NO[C@H](C)CN2CCCc3nc(C)c(C)cc32)cc1`, in assay [1], the Potency was 1.9 µM (active).

Turning to `Cc1ccccc1Nc1oc(-c2ccccc2)nc1C=Cc1ccccc1`, the Potency entry in assay [4] and in assay [3] was “inactive” each time.

Consider `CCOC(=O)CN1C(=O)N[C@@H](c2ccccc2)[C@H](C(C)=O)[C@H]1C`, for which the Potency result in assay [5], in assay [1] and in assay [3] was “inactive” each time.

As for `C=CC[C@@]1(c2ccc(Br)cc2OC)Oc2ccccc2-c2nccnc21`, the Potency entry in assay [4], in assay [1] and in assay [3] was “inactive” in each case.

Take `COC(=O)[C@@H]1C[C@@]23C(=NN=C(SC)C2Nc2ccccc23)N1C(C)=O` (some centres not stated): the Potency entry in assay [5], in assay [2] and in assay [3] was “inactive” in each case.

In the case of `C[C@H]1CCCC(=O)N[C@@H](c2ccccc2)[C@@H](C)CCCC(=O)N[C@@H]1c1ccccc1`, the Potency result in assay [4], in assay [1] and in assay [3] was “inactive” each time.

Consider `CC1(C)CC(=O)C2=C(C1)O[C@@]1(CCCCN3C(=O)c4ccccc4C3=O)Cc3cc(C#N)ccc3[C@H]2O1`, for which the Potency in assay [1] was 1.69 µM (active). In addition, the Potency entry in assay [3] was “inactive”.

For the molecule `CCN1C(N(C)CCc2ccc(Br)cc2)=NC(c2ccccc2)C(C(=O)OC)=C1C` (configuration not stated), the Potency entry in assay [1] and in assay [2] was “inactive” in each case.

As for `COc1cccc([C@H]2Oc3ccc(OC)cc3C(=NO[C@@H](C)c3cc(-c4c(C)cc(C)cc4C)no3)[C@H]2O)c1`, the Potency entry in assay [4], in assay [1], in assay [2] and in assay [3] was “inactive” in each case.

Turning to `COc1ccc(-c2cnnc(CCCn3ccnc3-c3ccccc3)n2)cc1`, in assay [6], the Potency is 6.31 µM (active). Besides, the activity change, positive = activation in assay [7] was -71.9% [at 11.4 µM]. The Potency result in assay [4] and in assay [5] was “inactive” in each case.

Regarding `CC1=C[C@@H](COCc2ccccc2)O[C@@]2(C1)C(=O)N(Cc1ccccc1C(F)(F)F)c1ccccc12`, in assay [3], the Potency result was “inactive”.

Consider `CCCCCCc1cc2cc(OC)c(OC)cc2c2c(C(=O)OC)c(C(=O)OC)c(C(=O)OC)n12`, for which, in assay [1], the Potency was 1.9 µM (active).

`CC(CCN1CCCc2nc(C)c(C)cc21)=NO[C@H](C)c1cn([C@H](CO)Cc2ccccc2)nn1`: the Potency in assay [1] was 1.51 µM (active).

For the molecule `COC(=O)C1=C(C)N(Cc2ccccc2)C(=NCCc2cccnc2)NC1c1ccccc1` (configuration not stated), the Potency entry in assay [2] was “inactive”.
